This is part of a sample that, as a whole, favours compounds with a hit. Of some 83,000 tested, about 20% had one in any assay.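 Values shown are percent growth following 48 h exposure of cells in 96-well plates to a single concentration of compound; below 10 was considered active.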 Active and inactive are the calls of the source.
Assays:
Assay in all cases: NCI-60 one-dose screen, 48 h (100 = growth as untreated, 0 = no growth, -100 = all killed)
Settings in all cases: 10 µM unless noted
SR leukemia = tested on: SR leukemia
RPMI-8226 leukemia = tested on: RPMI-8226 leukemia
OVCAR-8 ovarian = tested on: OVCAR-8 ovarian
OVCAR-5 ovarian = tested on: OVCAR-5 ovarian
OVCAR-4 ovarian = tested on: OVCAR-4 ovarian
SK-OV-3 ovarian = tested on: SK-OV-3 ovarian
IGROV1 ovarian = tested on: IGROV1 ovarian
OVCAR-3 ovarian = tested on: OVCAR-3 ovarian
HS 578T breast = tested on: HS 578T breast
NCI/ADR-RES ovarian = tested on: NCI/ADR-RES ovarian

Measured: growth

CCOc1ccc(/C=C/C(=O)c2cccc(OCCCOc3cccc(C(=O)/C=C/c4ccc(OCC)cc4)c3)c2)cc1
inactive: SR leukemia 90.1% | RPMI-8226 leukemia 93.6% | OVCAR-8 ovarian 85.9% | OVCAR-5 ovarian 107% | OVCAR-4 ovarian 69.1% | SK-OV-3 ovarian 103% | IGROV1 ovarian 78.7% | OVCAR-3 ovarian 85.5% | HS 578T breast 90.2% | NCI/ADR-RES ovarian 86.5%

C#CCOc1cccc(Nc2ncnc3c2ncn3C2CCN(C(=O)CCl)C2)c1 (stereo not given)
inactive: SK-OV-3 ovarian 48.4% | HS 578T breast 14% | NCI/ADR-RES ovarian 15.7%
active: SR leukemia -23.8% | RPMI-8226 leukemia -49.8% | OVCAR-8 ovarian 5.81% | OVCAR-5 ovarian -88.4% | OVCAR-4 ovarian -51.7% | IGROV1 ovarian -58.3% | OVCAR-3 ovarian -90.9%

Cc1[nH]n(-c2cccc(Cl)c2)c(=O)c1/C=C1\C=c2ccccc2=CC1=O
active: OVCAR-4 ovarian -62.5%
inactive: SR leukemia 29.7% | RPMI-8226 leukemia 96.4% | OVCAR-8 ovarian 22.3% | OVCAR-5 ovarian 16.9% | SK-OV-3 ovarian 15.3% | IGROV1 ovarian 33.9% | OVCAR-3 ovarian 63.2% | HS 578T breast 82.2% | NCI/ADR-RES ovarian 75.3%

COc1cc(-c2ccc[nH]2)[nH]c1/C=C1\N=C(C)C(CC(=O)OCC(C)(C)C)=C1C
active: SR leukemia -54.2% | RPMI-8226 leukemia -49.6% | OVCAR-8 ovarian -60.8% | OVCAR-5 ovarian -55.1% | OVCAR-4 ovarian -91.5% | SK-OV-3 ovarian -57.3% | IGROV1 ovarian -43.4% | OVCAR-3 ovarian -98% | HS 578T breast -24.8% | NCI/ADR-RES ovarian -65.8%

Cc1cccc(NC(=O)Cn2cc(CN3CCN(c4ccnc5cc(Cl)ccc45)CC3)nn2)c1
inactive: SR leukemia 78% | RPMI-8226 leukemia 63.7% | OVCAR-8 ovarian 92.7% | OVCAR-5 ovarian 96.8% | OVCAR-4 ovarian 78.1% | SK-OV-3 ovarian 76.6% | IGROV1 ovarian 89.1% | OVCAR-3 ovarian 91.1% | HS 578T breast 85.1% | NCI/ADR-RES ovarian 91.3%

COc1cc(-c2nccc3[nH]c(-c4cccc5[nH]ccc45)nc23)cc(OC)c1OC
inactive: OVCAR-8 ovarian 18.2% | OVCAR-5 ovarian 73.8% | OVCAR-4 ovarian 47.5% | SK-OV-3 ovarian 15.1% | IGROV1 ovarian 44.6% | OVCAR-3 ovarian 16.7% | HS 578T breast 38.4%
active: SR leukemia 8.9% | RPMI-8226 leukemia -43.6% | NCI/ADR-RES ovarian 4.71%

COC(=O)c1ccc2c(c1)c1c(C)c3cnccc3c(C)c1n2C
active: RPMI-8226 leukemia -15.4% | OVCAR-8 ovarian 0.0639% | OVCAR-5 ovarian -33.3% | OVCAR-4 ovarian -14.8% | SK-OV-3 ovarian -15.3% | IGROV1 ovarian -33.1% | OVCAR-3 ovarian -26% | HS 578T breast -15% | NCI/ADR-RES ovarian -25%
inactive: SR leukemia 18.2%

Nc1cc(C(=O)O)cc(-n2c(O)c(C=C3N=c4ccccc4=N3)sc2=S)c1
inactive: SR leukemia 121% | RPMI-8226 leukemia 100% | OVCAR-8 ovarian 103% | OVCAR-5 ovarian 99% | OVCAR-4 ovarian 101% | SK-OV-3 ovarian 99.9% | IGROV1 ovarian 86.8% | OVCAR-3 ovarian 106% | HS 578T breast 103% | NCI/ADR-RES ovarian 103%

COc1cc(-c2ccc(-c3ccc(C(=N)N)cc3)s2)cc(OC)c1OC
inactive: OVCAR-8 ovarian 70.7% | OVCAR-5 ovarian 83% | OVCAR-4 ovarian 54% | SK-OV-3 ovarian 77.9% | IGROV1 ovarian 62.6% | OVCAR-3 ovarian 46% | HS 578T breast 34.7% | NCI/ADR-RES ovarian 95.4%
active: SR leukemia 5.38% | RPMI-8226 leukemia -22.6%

O=C(c1c[nH]c2ccccc12)c1n[nH]c(=S)n1-c1ccc([N+](=O)[O-])cc1
inactive: SR leukemia 92% | RPMI-8226 leukemia 68.4% | OVCAR-8 ovarian 97.1% | OVCAR-5 ovarian 101% | OVCAR-4 ovarian 85% | SK-OV-3 ovarian 95.4% | IGROV1 ovarian 73.1% | OVCAR-3 ovarian 95.3% | HS 578T breast 92.8% | NCI/ADR-RES ovarian 106%

CC(C)(C)c1ccc(C(=O)N/N=C/c2ccc(O)cc2O)cc1
active: NCI/ADR-RES ovarian 5.92%
inactive: SR leukemia 19.8% | RPMI-8226 leukemia 28.6% | OVCAR-8 ovarian 17.4% | OVCAR-5 ovarian 34.4% | OVCAR-4 ovarian 22% | SK-OV-3 ovarian 23.2% | IGROV1 ovarian 20% | OVCAR-3 ovarian 12.1% | HS 578T breast 38.1%

N=C(N)c1ccc(-c2ccc(-c3cc(Cl)cc(Cl)c3)s2)s1
active: SR leukemia -29.4% | RPMI-8226 leukemia -26% | OVCAR-8 ovarian -34.6% | OVCAR-5 ovarian 3.07% | OVCAR-4 ovarian -58% | IGROV1 ovarian -26.7% | OVCAR-3 ovarian -76.2% | NCI/ADR-RES ovarian -21.4%
inactive: SK-OV-3 ovarian 88.7% | HS 578T breast 87.6%

CNC(=O)c1cc(Oc2ccc3c(c2)sc2nc(-c4cc(C(F)(F)F)cc(C(F)(F)F)c4)cn23)ccn1
inactive: SR leukemia 34% | RPMI-8226 leukemia 50.1% | OVCAR-8 ovarian 36.1% | OVCAR-5 ovarian 91.4% | OVCAR-4 ovarian 24.8% | SK-OV-3 ovarian 46.7% | IGROV1 ovarian 74.1% | OVCAR-3 ovarian 68.3% | HS 578T breast 49.4% | NCI/ADR-RES ovarian 68.3%

O=C(Nc1cc(Cl)cc(Cl)c1)Oc1c(Cl)c(Cl)c(Cl)c(Cl)c1Cl
inactive: SR leukemia 64.5% | RPMI-8226 leukemia 37% | OVCAR-8 ovarian 78.1% | OVCAR-5 ovarian 87.3% | OVCAR-4 ovarian 82.4% | SK-OV-3 ovarian 77.2% | IGROV1 ovarian 79.2% | OVCAR-3 ovarian 54.9% | HS 578T breast 63.5% | NCI/ADR-RES ovarian 77.5%

C=C(C)[C@@H]1CC[C@]2(C(=O)Nc3ccccn3)CC[C@]3(C)[C@H](CC[C@@H]4[C@@]5(C)CCCNC(C)(C)[C@@H]5CC[C@]43C)[C@@H]12
active: SR leukemia -29.5% | RPMI-8226 leukemia -46% | OVCAR-4 ovarian 8.81%
inactive: OVCAR-8 ovarian 12.4% | OVCAR-5 ovarian 70.7% | SK-OV-3 ovarian 32.2% | IGROV1 ovarian 35.4% | OVCAR-3 ovarian 20.9% | HS 578T breast 26.9% | NCI/ADR-RES ovarian 61%

[N-]=[N+]=NCC1OC(n2cnc3c(NC(=O)Nc4ccccc4)ncnc32)C2OC(=O)CC12 (stereo not given)
inactive: SR leukemia 90.1% | RPMI-8226 leukemia 98.4% | OVCAR-8 ovarian 103% | OVCAR-5 ovarian 95.7% | OVCAR-4 ovarian 106% | SK-OV-3 ovarian 106% | IGROV1 ovarian 91.3% | OVCAR-3 ovarian 95.1% | HS 578T breast 112% | NCI/ADR-RES ovarian 102%

CCCCCCCCn1ccc2cc(NC(=O)CN=[N+]=[N-])ccc21
inactive: SR leukemia 100% | RPMI-8226 leukemia 99.2% | OVCAR-8 ovarian 96.9% | OVCAR-5 ovarian 98.2% | OVCAR-4 ovarian 103% | SK-OV-3 ovarian 111% | IGROV1 ovarian 87.2% | OVCAR-3 ovarian 96% | HS 578T breast 101% | NCI/ADR-RES ovarian 116%

O=c1cc(CNc2cc(F)cc(F)c2)c2ccc(I)cc2[nH]1
active: SR leukemia -0.446%
inactive: RPMI-8226 leukemia 15.8% | OVCAR-8 ovarian 53.5% | OVCAR-5 ovarian 64.3% | OVCAR-4 ovarian 60.2% | SK-OV-3 ovarian 39% | IGROV1 ovarian 45.9% | OVCAR-3 ovarian 11.2% | HS 578T breast 19.9% | NCI/ADR-RES ovarian 26.3%

O=S(=O)(Nc1cc(Sc2nc3ccccc3s2)c(O)c2ccccc12)c1ccc2ccccc2c1
inactive: SR leukemia 100% | RPMI-8226 leukemia 88.5% | OVCAR-8 ovarian 75.3% | OVCAR-5 ovarian 111% | OVCAR-4 ovarian 77.8% | SK-OV-3 ovarian 101% | IGROV1 ovarian 101% | OVCAR-3 ovarian 82.6% | HS 578T breast 101% | NCI/ADR-RES ovarian 86.1%

COc1ccc(C2[C@@H](Cl)C(=O)N2c2cc(OC)c(OC)c(OC)c2)cc1Cl (stereo not given in full)
active: SR leukemia 5.49% | RPMI-8226 leukemia 9.34% | OVCAR-8 ovarian 9.75% | SK-OV-3 ovarian -0.0611% | OVCAR-3 ovarian -2.62%
inactive: OVCAR-5 ovarian 64.4% | OVCAR-4 ovarian 56% | IGROV1 ovarian 33.5% | HS 578T breast 31% | NCI/ADR-RES ovarian 18%

N=C(N)c1ccc(-c2ccc(-c3ccccc3)o2)o1
inactive: OVCAR-8 ovarian 34.4% | OVCAR-5 ovarian 72.8% | OVCAR-4 ovarian 63.1% | SK-OV-3 ovarian 45.9% | IGROV1 ovarian 45.3% | OVCAR-3 ovarian 17% | HS 578T breast 45.6% | NCI/ADR-RES ovarian 36.3%
active: SR leukemia -15% | RPMI-8226 leukemia 9.58%

Cc1cc(O)cc(-c2nn(C)cc2-c2cc(N3CCOCC3)nc(-c3cccnc3)n2)c1
inactive: SR leukemia 15% | RPMI-8226 leukemia 38.2% | OVCAR-8 ovarian 47.1% | OVCAR-5 ovarian 84.6% | OVCAR-4 ovarian 73.1% | SK-OV-3 ovarian 38.5% | IGROV1 ovarian 45% | HS 578T breast 20.5% | NCI/ADR-RES ovarian 45.9%
active: OVCAR-3 ovarian 8.62%

C=C(C)[C@@H]1CC[C@]2(CO)CC[C@]3(C)[C@H](CC[C@@H]4[C@@](C)(CCCN)[C@H](C(=C)C)CC[C@]43C)[C@@H]12
active: SR leukemia -14% | RPMI-8226 leukemia -43.2% | OVCAR-8 ovarian -40.4% | OVCAR-5 ovarian -78.5% | OVCAR-4 ovarian -67.8% | SK-OV-3 ovarian -82.4% | IGROV1 ovarian -96.2% | OVCAR-3 ovarian -61.7% | HS 578T breast -52.3% | NCI/ADR-RES ovarian -80.4%

COC1C(O)CC(OC2CC(OC3CC(O[C@@H]4C(=O)c5c(cc6cc(OC7CC(OC8CC(O)C(O)C(C)O8)C(O)C(C)O7)c(C)c(O)c6c5O)CC4[C@H](OC)C(=O)C(C)=O)OC(C)C3O)OC(C)C2O)OC1C (stereo not given in full)
inactive: OVCAR-5 ovarian 13.9% | OVCAR-4 ovarian 10.7% | SK-OV-3 ovarian 17.4% | IGROV1 ovarian 13.6% | HS 578T breast 10.8% | NCI/ADR-RES ovarian 18.8%
active: SR leukemia -5.46% | RPMI-8226 leukemia 1.67% | OVCAR-8 ovarian 4.01% | OVCAR-3 ovarian 6.3%

Cc1cc(=O)oc2cc(Oc3nc(Br)cn4c(Br)cnc34)ccc12
inactive: SR leukemia 69.4% | RPMI-8226 leukemia 95.5% | OVCAR-8 ovarian 64.7% | OVCAR-5 ovarian 101% | OVCAR-4 ovarian 45.5% | SK-OV-3 ovarian 85.5% | IGROV1 ovarian 77.4% | OVCAR-3 ovarian 56.7% | HS 578T breast 69.9% | NCI/ADR-RES ovarian 57.5%

CC1(C)CC[C@]23CC[C@]4(C)[C@H](CC[C@@H]5[C@@]6(C)CCNCC(C)(C)[C@@H]6CC[C@]54C)[C@H]2[C@H]1OC3
active: SR leukemia 4.33%
inactive: RPMI-8226 leukemia 29.7% | OVCAR-8 ovarian 97.4% | OVCAR-5 ovarian 106% | OVCAR-4 ovarian 99.8% | SK-OV-3 ovarian 96.5% | IGROV1 ovarian 107% | OVCAR-3 ovarian 98.5% | HS 578T breast 104% | NCI/ADR-RES ovarian 104%
